Test in all cases: NCI-60 one-dose screen, 48 h (100 = growth as untreated, 0 = no growth, -100 = all killed)
What all share (conditions): 10 µM unless noted

The subject of experiment [1] is T-47D breast.
In experiment [2] the test system is BT-549 breast.
Experiment [3] has as its system MDA-MB-435 melanoma.
The subject of experiment [4] is SW-620 colon.
Experiment [5] deals with MCF7 breast.
Experiment [6] concerns HCT-116 colon.
In experiment [7] the test system is HCC-2998 colon.
Experiment [8] relates to KM12 colon.

The panel holds about 83,000 compounds, 20% with a hit somewhere; the sample as a whole holds those more often.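 The endpoint reported here, percent growth, reads 100 for growth as untreated, 0 for no net growth and -100 for all cells dead.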 Unmarked numbers belong to inactive results. Calls of active or inactive are those of the source. Rule for the calls: active = growth percent below 10; inactive = the rest.

Consider `CCOc1ccc2nc3ccc(Cl)cc3nc2c1`, for which the growth in experiment [1] is 80.6%; in experiment [2], 90.7%; in experiment [3] it was 107%; in experiment [4], 91%; in experiment [5], 92.3%; in experiment [6] it was 88.1%. The growth was 70.5% in experiment [7] and 94.5% in experiment [8].
For the molecule `CCCCCCCCCCCCOC(=O)/C=C\C(=O)NC(N)=O`, the growth in experiment [1] was 80.3%; in experiment [2], 67.7%; in experiment [3], 84.7%; in experiment [4], 91.2%; in experiment [5] it was 64.3%; in experiment [6], 68.2%. Further, the growth in experiment [7] is 110%; in experiment [8], 95.4%.
As to `Cc1c(Cc2ccccc2)c(=O)oc2c(C)c(OCC(=O)n3nc(C#N)cc3N)ccc12`, the growth in experiment [1] is 81.9%; in experiment [2] it was 90.3%; in experiment [3], 102%; in experiment [4] it was 101%; in experiment [5], 89.7%; in experiment [6], 95.3%. The growth is 104% in experiment [7] and 98.7% in experiment [8].
As to `CCCOC(=O)c1c(C)n(C)c2scc[n+]12`, the growth is 92.8% in experiment [1]; 80.5% in experiment [2]; 90.9% in experiment [3]; 77.8% in experiment [4]; 96.7% in experiment [5]; 70.3% in experiment [6]. Besides, the results for the growth in experiment [7] and in experiment [8] were 184% and 74%, respectively.
Turning to `c1cc(C2CCCCC2)ccc1OCCCCCCN1CCNCC1`, the growth in experiment [1] is 22.8%; in experiment [2] it was 83%; in experiment [3] it was 42.1%; in experiment [4], -37.7% (active); in experiment [5] it was -31.3% (active); in experiment [6], -61.7% (active). Also, the growth in experiment [7] was 12.9%; in experiment [8], 6.42% (active).
As to `CC(Br)c1nc2ccccc2cc1C(N)=O` (configuration not stated), the growth in experiment [1] is 95.7%; in experiment [2], 112%; in experiment [3] it was 112%; in experiment [4], 110%; in experiment [5], 84.9%; in experiment [6], 106%. Besides, the growth in experiment [7] is 102%; in experiment [8], 105%.
As to `BrCCCOc1ccc(Oc2ccc(OCCCBr)cc2)cc1`, the growth in experiment [1] is 113%; in experiment [2], 91%; in experiment [3], 107%; in experiment [4] it was 108%; in experiment [5] it was 97.9%; in experiment [6] it was 102%. In addition, the values for the growth in experiment [7] and in experiment [8] were 119% and 113%, respectively.
Regarding `COc1ccc(C2=NN(C(=O)c3cc(-c4ccc(C)cc4)nc4ccccc34)C(c3cc(-c4ccccc4)nn3-c3ccccc3)C2)cc1` (configuration not stated), the growth is 72.7% in experiment [1]; 90.6% in experiment [2]; 102% in experiment [3]; 96.7% in experiment [4]; 88.4% in experiment [5]; 81.4% in experiment [6]. Also, the growth is 102% in experiment [7] and 90.8% in experiment [8].
Turning to `CC(C)CSc1nc(-c2ccc(F)cc2)c(C#N)c(N2CCCCC2)n1`, the growth in experiment [1] was 91.2%; in experiment [2], 88.9%; in experiment [3], 98.6%; in experiment [4], 97.8%; in experiment [5], 83%; in experiment [6], 89.5%. Also, the growth in experiment [7] is 104%; in experiment [8], 86.1%.
On to `CC(C)(C)C(=O)OCOP(=O)(OCOC(=O)C(C)(C)C)C1CC(O)N(O)C1=O` (configuration not stated), for which the growth in experiment [1] was 36%; in experiment [2], -8.94% (active); in experiment [3], 68.5%; in experiment [4] it was 39.1%; in experiment [5] it was 15.3%; in experiment [6], 20.9%. In addition, the values for the growth in experiment [7] and in experiment [8] were 38.1% and 33.3%, respectively.
Regarding `CCCCCCCCCCCCCCCCNC(=O)Nc1ccc(C)c(NC(=O)NCCCCCCCCCCCCCCCC)c1`, the growth in experiment [1] was 104%; in experiment [2], 104%; in experiment [3], 105%; in experiment [4], 107%; in experiment [5], 101%; in experiment [6], 117%. Also, the growth in experiment [7] is 110%; in experiment [8] it was 113%.
Regarding `CC(=O)OCC(=O)[C@@]1(O)[C@H](C)C[C@H]2[C@@H]3C=C(C)C4=Cc5c(cnn5-c5ccc(F)cc5)C[C@]4(C)[C@H]3[C@@H](O)C[C@@]21C`, the growth in experiment [1] is 42.9%; in experiment [2] it was 54.8%; in experiment [3], 23.3%; in experiment [4], -70.3% (active); in experiment [5] it was 18.9%; in experiment [6] it was 15.7%. Also, the growth in experiment [7] was -35.3% (active); in experiment [8], -46.7% (active).
On to `CC1(c2ccc(Br)cc2)NC(=O)NC1=O` (configuration not stated), for which the growth in experiment [1] was 82.2%; in experiment [2], 90.4%; in experiment [3], 113%; in experiment [4] it was 106%; in experiment [5] it was 101%; in experiment [6] it was 99.5%. The values for the growth in experiment [7] and in experiment [8] were 106% and 101%, respectively.
Turning to `CC1Cc2cc(F)ccc2-n2cccc21` (configuration not stated), the growth is 102% in experiment [1]; 111% in experiment [2]; 96.9% in experiment [3]; 96.1% in experiment [4]; 107% in experiment [5]; 114% in experiment [6]. Moreover, the figures for the growth in experiment [7] and in experiment [8] were 106% and 110%, respectively.

These data come from PubChem BioAssay (NCI).
